PubChem BioAssay (NCATS)
Records with an inconclusive call do not appear. Some structures have more than one record in an assay (separate samples or runs), and their calls can disagree. Activity calls are given as the source filed them. Unless noted, calls follow the shape of the dose curve; as a rule, active = well fitted activation curve with a large enough effect in the main read-out, with a control signal flat (not every such curve was filed as active); inconclusive = small, poorly fitted or top-dose-only effect, or effect the other way, or a change in a side signal; inactive = flat fitted curve, though single readings scatter.

The compounds below were run against Mitogen-activated protein kinase 10 (Mus musculus) (UniProt Q61831) (assay: JNK3 AlphaScreen Assay (AID 530; active = well fitted curve in either direction with a large enough effect, not every such curve was filed as active;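 also: kinase came from lysate of stimulated human HepG2 cells; signal reports phosphorylation of biotinylated GST-cJun 1-79 at Ser73 with 10 µM ATP; % is scaled to controls: 0 for no effect and ±100 for the full control effect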)). Details: JNK3 lysate, c-Jun phosphorylation; series mostly up to 11.4 µM; activity change, negative = inhibition: at the top concentration.
How it was run: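 qHTS format: compounds tested as titrations against IL-1beta/TNF-alpha-activated HepG2 lysate JNK3 with biotin-GST-cJun substrate and 10 uM ATP at room temperature. Loss of anti-phospho-cJun AlphaScreen signal indicates inhibition.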

Row | Structure (SMILES) | activity change, negative = inhibition | Potency
1 | CN(C)c1ccc(-c2nc(N3CCNCC3)c3ccccc3n2)cc1 | -8.8% [at 57.1 µM] (inactive) | 
2 | CN1[C@@H]2CC[C@H]1CC(OC(=O)[C@@H](CO)c1ccccc1)C2 (some centres undefined) |  | inactive
3 | CN1C[C@H](c2ccccc2)C(O)([C@]2(c3ccccc3)CN(C)C[C@@H](c3ccccc3)C2=O)[C@H](c2ccccc2)C1 (some centres undefined) | 4.2% (inactive) | 
4 | CC(CO)(CO)N=Cc1cc(I)cc(I)c1O | -3.48% (inactive) | 
5 | Cc1cc(O)c(C(C)C)cc1C1(c2cc(C(C)C)c(O)cc2C)OC(=O)c2ccccc21 | 0.981% (inactive) | 
6 | C[N+](C)(C)/N=C\c1ccc(O)c(O)c1 | 1.6% (inactive) | 
7 | CSc1ccc(NC(=O)Nc2cc(C)ccn2)cc1 | -1.85% (inactive) | 
8 | C[C@H](CN(C)C)C(=O)c1ccccc1C(=O)O | 1.42% (inactive) | 
9 | O=C(O)c1cc(-c2ccc(-c3ccc(-c4cc(C(=O)O)c5cc(Cl)ccc5n4)cc3)cc2)nc2ccc(Cl)cc12 | 21.1% (inactive) | 
10 | Cc1cc2nc([C@H](C)C(=O)c3ccc(Cl)cc3)c(=O)[nH]c2cc1C | 0.678% (inactive) | 
11 | NCS(=O)(=O)O | -0.0674% (inactive) | 
12 | O=C(O)CCCC[C@H]1CCSS1 | 30.7% [at 57.1 µM] (inactive) | 
13 | C(=C/c1ccccc1)/CN1CCN(C(c2ccccc2)c2ccccc2)CC1 |  | inactive
14 | O=C(C[n+]1ccc2ccccc2c1)c1ccc2ccc3ccccc3c2c1 | -1.45% (inactive) | 
15 | CC(C)c1ccc(O)c(O)c(=O)c1 (tested in a mixture with another compound) | -2.31% (inactive) | 
16 | COc1cc2nc(N(C)CCCNC(=O)[C@@H]3CCCO3)nc(N)c2cc1OC | 6.97% [at 25.6 µM] (inactive) | 
17 | C[N+]1(NCC[N@@+]2(C)CCc3ccccc3C2)CCCCC1 | 5.41% (inactive) | 
18 | Oc1ccc([C@@H]2CNCCc3c2cc(O)c(O)c3Cl)cc1 | -10.8% [at 57.1 µM] (inactive) | 

The compounds below were run against 3',5'-cyclic-AMP phosphodiesterase 4B (Homo sapiens) (UniProt Q07343) (assay: qHTS Assay for Inhibitors of PDE-IV (AID 607; also: potency is read from the fitted curve at half-maximal effect; as to activation (PDE inhibition): % of control where 0% means no effect)). Details: HEK293 ACTOne CNG channel cells, membrane potential fluorescence; series mostly up to 22.9 µM; activation (PDE inhibition): at the top concentration.
How it was run: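 Live HEK293 cells with a modified cyclic nucleotide-gated (CNG) channel report intracellular cAMP via membrane-potential dye fluorescence (ex 535/em 590 nm). Endogenous PDE-IV was targeted. Compounds were tested at up to 22.9 uM final; RO 20-1724 100 uM served as control.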

Chain of 3',5'-cyclic-AMP phosphodiesterase 4B (Homo sapiens) (Q07343 whole entry, looked up): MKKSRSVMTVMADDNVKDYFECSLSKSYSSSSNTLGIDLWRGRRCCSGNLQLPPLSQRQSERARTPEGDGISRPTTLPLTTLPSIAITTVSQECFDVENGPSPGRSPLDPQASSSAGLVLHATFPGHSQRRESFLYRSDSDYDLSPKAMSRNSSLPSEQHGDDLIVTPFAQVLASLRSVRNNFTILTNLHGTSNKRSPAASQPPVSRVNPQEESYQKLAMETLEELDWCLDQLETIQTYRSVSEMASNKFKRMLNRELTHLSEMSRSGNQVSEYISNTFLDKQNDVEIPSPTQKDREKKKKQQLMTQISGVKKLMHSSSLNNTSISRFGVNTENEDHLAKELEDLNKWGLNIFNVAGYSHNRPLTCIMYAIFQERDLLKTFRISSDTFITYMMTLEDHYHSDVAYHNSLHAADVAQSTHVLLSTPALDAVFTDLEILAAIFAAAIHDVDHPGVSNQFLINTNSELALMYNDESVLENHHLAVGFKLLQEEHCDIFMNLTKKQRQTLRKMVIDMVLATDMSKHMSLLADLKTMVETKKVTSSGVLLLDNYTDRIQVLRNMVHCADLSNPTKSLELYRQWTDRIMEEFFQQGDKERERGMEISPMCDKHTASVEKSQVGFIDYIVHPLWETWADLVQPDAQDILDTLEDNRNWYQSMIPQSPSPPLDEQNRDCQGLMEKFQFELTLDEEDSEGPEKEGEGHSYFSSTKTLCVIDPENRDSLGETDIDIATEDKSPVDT

Row | Structure (SMILES) | activation (PDE inhibition) | Potency
19 | COC(=O)CC[C@@H](C)[C@@H]1CC[C@@H]2[C@@H]3CC[C@H]4C[C@@H](O)CC[C@@]4(C)[C@@H]3CC[C@]21C | -1.1% (inactive) | 
20 | CC(=O)N1CCN(c2ccc(OC[C@@H]3CO[C@@](Cn4ccnc4)(c4ccc(Cl)cc4Cl)O3)cc2)CC1 |  | inactive
21 | N#CCCn1c(=O)c(-c2ccccc2)nc2cnc(N3CCNCC3)nc21 | 7.61% (inactive) | 
22 | NCCNc1ncnc2ccc(Cl)cc12 | -3.2% (inactive) | 
23 | O=C(NCCO)c1ccc(Cl)cc1 | 6.96% (inactive) | 
24 | O=c1cc(CF)[nH]c(=S)[nH]1 | 0.0467% (inactive) | 
25 | c1ccc2cc(-c3cc(-c4cc(-c5ccc6ccccc6c5)on4)no3)ccc2c1 | 5.91% (inactive) | 
26 | OC[C@H](S)CS | 22.2% (inactive) | 
27 | O=C(O)c1[nH]c(=O)[nH]c(=O)c1CN1CCCCC1 | -0.549% (inactive) | 
28 | CN(C)CN1C(=O)S/C(=C2/C(=O)N(CN(C)C)c3ccccc32)C1=O | -3.87% (inactive) | 
29 | NC(=O)c1ncn([C@@H]2O[C@@H](CO)[C@@H](O)[C@H]2O)n1 | 2.47% (inactive) | 
30 | CC(C)(C)c1ccc([C@@H](O)CCCN2CCC(C(O)(c3ccccc3)c3ccccc3)CC2)cc1 |  | 2 µM (active) and inactive
31 | O=C(O)/C(=C\c1ccccc1)c1ccccc1 | -1.22% (inactive) | 
32 | NCCCc1ccc2oc3ccccc3c2c1 | 8.05% (inactive) | 
33 | O=C(O)c1cc(-c2ccc(-c3ccccc3)cc2)nc2cc3ccccc3cc12 | -3.06% (inactive) | 
34 | N=c1ccn2c(n1)O[C@@H]1[C@@H](O)[C@H](CO)O[C@H]12 | -2.28% (inactive) | 
35 | COc1cc(N=Nc2cccc(S(N)(=O)=O)c2)c2ccccc2c1N | -14.9% (inactive) | 
36 | Cc1nnc(SCC2=C(C(=O)O)N3C(=O)[C@@H](NC(=O)Cn4cnnn4)[C@@H]3SC2)s1 |  | inactive

Row | Structure (SMILES) | activation (PDE inhibition) | Potency
37 | CN1C[C@H](c2ccccc2)C(O)([C@]2(c3ccccc3)CN(C)C[C@@H](c3ccccc3)C2=O)[C@H](c2ccccc2)C1 (some centres undefined) | 6.79% (inactive) | 
38 | CC(CO)(CO)N=Cc1cc(I)cc(I)c1O | -9.48% (inactive) | 
39 | Cc1cc(O)c(C(C)C)cc1C1(c2cc(C(C)C)c(O)cc2C)OC(=O)c2ccccc21 | 3.15% (inactive) | 
40 | C[N+](C)(C)/N=C\c1ccc(O)c(O)c1 | 12.5% (inactive) | 
41 | CSc1ccc(NC(=O)Nc2cc(C)ccn2)cc1 | 0.111% (inactive) | 
42 | N[C@H](COP(=O)(O)O)C(=O)O | 4.49% (inactive) | 
43 | C[C@H](CN(C)C)C(=O)c1ccccc1C(=O)O | 6.86% (inactive) | 
44 | O=C(O)c1cc(-c2ccc(-c3ccc(-c4cc(C(=O)O)c5cc(Cl)ccc5n4)cc3)cc2)nc2ccc(Cl)cc12 | -6.49% (inactive) | 
45 | Cc1cc2nc([C@H](C)C(=O)c3ccc(Cl)cc3)c(=O)[nH]c2cc1C | -2.32% (inactive) | 
46 | NCS(=O)(=O)O | -4.37% (inactive) | 
47 | O=C(O)CCCC[C@H]1CCSS1 | 16.7% (inactive) | 
48 | C(=C/c1ccccc1)/CN1CCN(C(c2ccccc2)c2ccccc2)CC1 |  | inactive
49 | O=C(C[n+]1ccc2ccccc2c1)c1ccc2ccc3ccccc3c2c1 | 0.949% (inactive) | 
50 | CC(C)c1ccc(O)c(O)c(=O)c1 (tested in a mixture with another compound) | 2.66% (inactive) | 
51 | COc1cc2nc(N(C)CCCNC(=O)[C@@H]3CCCO3)nc(N)c2cc1OC | 3.25% (inactive) | 
52 | C[N+]1(NCC[N@@+]2(C)CCc3ccccc3C2)CCCCC1 | 1.83% (inactive) | 
53 | Oc1ccc([C@@H]2CNCCc3c2cc(O)c(O)c3Cl)cc1 |  | inactive
54 | O=C1C=C(N2CCN(c3ccccn3)CC2)C(=O)c2c(O)ccc(O)c21 | 2.2% (inactive) | 
